Results published in PubChem BioAssay (NCATS).
Where “and” joins values, the source holds several entries; their conditions need not be identical. Equal values may be shown once. Records with an inconclusive call do not appear. Where a call stands in place of a potency, no number is given. Where a structure was tested more than once in an assay, its records may differ in their call. Unmarked numbers belong to inactive results. Calls of active or inactive are those of the source. The call rests on the fitted dose curve; in most records, active means well fitted inhibition curve with a large enough effect; inconclusive means small, poorly fitted or top-dose-only effect; inactive means flat fitted curve, though single readings scatter.

Legend:
[1] = test system: PC49; assay: qHTS profiling for inhibitors of Plasmodium falciparum proliferation (AID 504749); details: P. falciparum in erythrocytes, SYBR Green DNA, 72 h; series mostly up to 28.7 µM
Summary of the method: (§1)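 Infected RBCs, 0.3% parasitemia/2.5% Hct final; cpd 72 h, 37 C, 5% CO2; lysis buffer with saponin/triton/SYBR Green I, o/n RT dark; FI 485/535; norm. to artemisinin (0.29 uM) and DMSO.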

[2] = test system: SC27B; assay: as above; details: P. falciparum in erythrocytes, SYBR Green DNA, 72 h; series mostly up to 28.7 µM
Summary of the method: as §1

[3] = test system: TAB109; assay: as above; details: P. falciparum in erythrocytes, SYBR Green DNA, 72 h; series mostly up to 28.7 µM
Summary of the method: as §1

[4] = test system: TAB113; assay: as above; details: P. falciparum in erythrocytes, SYBR Green DNA, 72 h; series mostly up to 28.7 µM
Summary of the method: as §1

[5] = test system: TAB165; assay: as above; details: P. falciparum in erythrocytes, SYBR Green DNA, 72 h; series mostly up to 28.7 µM
Summary of the method: as §1

[6] = test system: W2; assay: as above; details: P. falciparum in erythrocytes, SYBR Green DNA, 72 h; series mostly up to 28.7 µM
Summary of the method: as §1

[7] = test system: CRL-7250; assay: Cytotoxic Profiling of Annotated Libraries Using Quantitative High-Throughput Screening (AID 1296008); details: Five cell lines viability, CellTiter-Glo ATP luminescence, 48-72 h; max response: stronger effect = lower value; further: potency means the concentration at half of the fitted maximal effect
Summary of the method: (§2)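 Cytotoxicity was measured as CellTiter-Glo ATP luminescence, read after 10 min at room temperature. Compound treatment of the cells lasted 48 or 72 hr at 37 degrees Celsius in a qHTS format.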

[8] = test system: HEK293; assay: as above; details: Five cell lines viability, CellTiter-Glo ATP luminescence, 48-72 h; max response: stronger effect = lower value
Summary of the method: as §2

[9] = test system: HaCat; assay: as above; details: Five cell lines viability, CellTiter-Glo ATP luminescence, 48-72 h; max response: stronger effect = lower value
Summary of the method: as §2

[10] = test system: KB-3-1; assay: as above; details: Five cell lines viability, CellTiter-Glo ATP luminescence, 48-72 h; max response: stronger effect = lower value
Summary of the method: as §2

[11] = test system: NIH3T3; assay: as above; details: Five cell lines viability, CellTiter-Glo ATP luminescence, 48-72 h; max response: stronger effect = lower value
Summary of the method: as §2

[12] = test system: HACAT; assay: qHTS assay to identify novel small-molecules to repurpose for Merkel cell carcinoma treatment (AID 1296009); details: MCC and control cell lines, CellTiter-Glo viability, 72 h; at 44.8 µM (top of the series) unless noted; further: potency means the concentration at half of the fitted maximal effect
Summary of the method: (§3)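 72 hr, 37 degree celsius; NPC 8-pt / MIPE 11-pt dose response; compound pinned in DMSO; CellTiter-Glo, 10 min RT, luminescence; normalized to no-cell and DMSO controls.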

[13] = test system: MCC-13; assay: as above; details: MCC and control cell lines, CellTiter-Glo viability, 72 h; series mostly up to 46 µM
Summary of the method: as §3

[14] = test system: MCC-26; assay: as above; details: MCC and control cell lines, CellTiter-Glo viability, 72 h; series mostly up to 46 µM
Summary of the method: as §3

[15] = test system: MKL-1; assay: as above; details: MCC and control cell lines, CellTiter-Glo viability, 72 h; series mostly up to 46 µM
Summary of the method: as §3

[16] = test system: MKL-2; assay: as above; details: MCC and control cell lines, CellTiter-Glo viability, 72 h; series mostly up to 46 µM
Summary of the method: as §3

[17] = test system: UISO; assay: as above; details: MCC and control cell lines, CellTiter-Glo viability, 72 h; series mostly up to 46 µM
Summary of the method: as §3

[18] = test system: CRL-7250; assay: as above; details: MCC and control cell lines, CellTiter-Glo viability, 72 h; at 44.8 µM (top of the series) unless noted
Summary of the method: as §3

[19] = test system: NIH3T3; assay: as above; details: MCC and control cell lines, CellTiter-Glo viability, 72 h; at 44.8 µM (top of the series) unless noted
Summary of the method: as §3

[20] = test system: HEK293T; assay: as above; details: MCC and control cell lines, CellTiter-Glo viability, 72 h; at 44.8 µM (top of the series) unless noted
Summary of the method: as §3
Further: nearly all actives have a fitted effect of over 60% in size.

O=C(O)COc1ccccc1
Potency [1]: inactive | Potency [2]: inactive | Potency [3]: inactive | Potency [4]: inactive | Potency [5]: inactive | Potency [6]: inactive | max response [7]: 4.33% | max response [8]: 2.38% | outcome [9]: inactive | max response [10]: -13.1% | max response [11]: -0.908% | outcome [12]: inactive | Potency [13]: inactive | Potency [14]: inactive | Potency [15]: inactive | Potency [16]: inactive | Potency [17]: inactive

CSCC[C@@H](NC(=O)[C@@H](Cc1ccccc1)NC(=O)CNC(=O)CNC(=O)[C@@H](N)Cc1ccc(O)cc1)C(=O)O
max response [7]: 2.24% | max response [8]: 3.52% | outcome [9]: inactive | max response [10]: 3.04% | max response [11]: 2.68% | outcome [12]: inactive | Potency [13]: inactive | Potency [14]: inactive | Potency [15]: inactive | Potency [16]: inactive | Potency [17]: inactive

C1CCC(NC2CCCCC2)CC1
Potency [1]: inactive | Potency [2]: inactive | Potency [3]: inactive | Potency [4]: inactive | Potency [5]: inactive | Potency [6]: inactive | outcome [7]: inactive | max response [8]: 2.36% | max response [9]: 3.35% | max response [10]: 6.25% | max response [11]: -2.97% | outcome [18]: inactive | Potency [13]: inactive | Potency [15]: inactive | Potency [16]: inactive | Potency [17]: inactive

O=C(Oc1ccc([N+](=O)[O-])cc1)N1CCN(Cc2cccc(Oc3ccccc3)c2)CC1
max response [7]: -6.9% and 1.64% | max response [8]: 1.27% | max response [9]: 0.717% and -5.04% | max response [10]: -6.21% and -13.5% | max response [11]: 0.403% | outcome [11]: inactive | Potency [13]: inactive | Potency [14]: inactive | Potency [15]: inactive | Potency [16]: inactive | outcome [19]: inactive | Potency [17]: inactive

CC[C@@H](C(N)=O)N1CCCC1=O
max response [7]: 0.0308% | outcome [8]: inactive | outcome [9]: inactive | max response [10]: 6.38% | max response [11]: 1.04% | outcome [12]: inactive | outcome [20]: inactive | Potency [13]: inactive | Potency [14]: inactive | Potency [15]: inactive | Potency [16]: inactive | Potency [17]: inactive

Cc1ccccc1-n1c(Cn2ncc3c(N)ncnc32)nc2cccc(C)c2c1=O
max response [7]: -1.16% | outcome [7]: inactive | outcome [8]: inactive | outcome [9]: inactive | outcome [10]: inactive | max response [11]: 1.98% | outcome [11]: inactive | outcome [18]: inactive | outcome [12]: inactive | outcome [20]: inactive | Potency [13]: 13200 nM (active) | Potency [16]: inactive | outcome [19]: inactive | Potency [17]: 1320 nM (active)

CCNC(=O)CC1N=C(c2ccc(Cl)cc2)c2cc(OC)ccc2-n2c(C)nnc21 (stereo not drawn)
Potency [7]: 1640 nM (active) | max response [7]: -29.2% and -3.83% | Potency [8]: 6510 nM (active) | max response [8]: -10.4% | outcome [8]: inactive | max response [9]: -4.28% and 0.244% and -23.7% | max response [10]: -3.15% | outcome [10]: inactive | max response [11]: 4.41% | outcome [11]: inactive | outcome [20]: inactive | Potency [13]: inactive | Potency [15]: inactive | outcome [19]: inactive | Potency [17]: inactive

CC(C)[C@]12O[C@H]1[C@@H]1O[C@]13[C@]1(O[C@H]1C[C@H]1C4=C(CC[C@@]13C)C(=O)OC4)[C@@H]2O
Potency [7]: 82 nM (active) | Potency [8]: 7.3 nM (active) | Potency [9]: 130 nM (active) | Potency [10]: 65.1 nM (active) | Potency [11]: 92 nM (active)

CC(N[C@H]1C[C@H]1c1ccccc1)c1ccc2c(c1)OCCO2 (stereo partly drawn)
max response [7]: 1.35% and -26.3% | max response [8]: 0.032% and -12.5% | outcome [9]: inactive | max response [10]: 2.53% and -2.54% | max response [11]: 4.85% and -28.5% | outcome [12]: inactive | Potency [13]: inactive | Potency [14]: inactive | Potency [15]: inactive | Potency [16]: inactive | Potency [17]: inactive

CC(=O)N(C)c1cccc(-c2ccnc3c(C(=O)c4cccs4)cnn23)c1
max response [7]: -13.2% | outcome [7]: inactive | max response [8]: -28% and -16.5% | max response [9]: 3.39% | outcome [9]: inactive | max response [10]: -3.54% | outcome [10]: inactive | max response [11]: -0.872% and 2.98% | outcome [18]: inactive | outcome [12]: inactive | Potency [13]: inactive | Potency [14]: inactive | Potency [15]: inactive | Potency [16]: inactive | Potency [17]: inactive

CN(C)[C@@H]1C(=O)C(C(N)=O)=C(O)[C@@]2(O)C(=O)C3=C(O)c4c(O)cccc4[C@@](C)(O)[C@H]3[C@H](O)[C@@H]12
Potency [1]: inactive | Potency [2]: inactive | Potency [4]: inactive | max response [7]: -1.31% | outcome [8]: inactive | outcome [9]: inactive | max response [10]: -7.87% and 0.265% and -1.24% | max response [11]: 4.97% | outcome [12]: inactive | outcome [20]: inactive | Potency [13]: inactive | Potency [15]: inactive | Potency [16]: inactive | Potency [17]: inactive

CCC(=O)OC1CCC2C3CCC4=CC(=O)CC[C@@]4(C)C3CC[C@]12C (stereo partly drawn)
max response [7]: -4.7% | outcome [8]: inactive | outcome [9]: inactive | outcome [10]: inactive | max response [11]: 4.81% | outcome [12]: inactive | outcome [20]: inactive | Potency [13]: inactive | Potency [15]: inactive | Potency [16]: inactive | Potency [17]: inactive
